# Rows were chosen to be rich in hits. Some 3.5% of all compounds tested hit in one or more screens of this group.
# GPR151 activ = activators of human GPR151; Q8TDV0; actives 1% (n = 650,000); PathHunter beta-arrestin GPR151 cells, luminescence; activation, % at 11.2 µM; AID 1508602; in the data active = activation above about 4.9%;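 also: 0% = median of compound wells and 100% = cells with positive control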
# Target sequence (Q8TDV0 whole entry, looked up): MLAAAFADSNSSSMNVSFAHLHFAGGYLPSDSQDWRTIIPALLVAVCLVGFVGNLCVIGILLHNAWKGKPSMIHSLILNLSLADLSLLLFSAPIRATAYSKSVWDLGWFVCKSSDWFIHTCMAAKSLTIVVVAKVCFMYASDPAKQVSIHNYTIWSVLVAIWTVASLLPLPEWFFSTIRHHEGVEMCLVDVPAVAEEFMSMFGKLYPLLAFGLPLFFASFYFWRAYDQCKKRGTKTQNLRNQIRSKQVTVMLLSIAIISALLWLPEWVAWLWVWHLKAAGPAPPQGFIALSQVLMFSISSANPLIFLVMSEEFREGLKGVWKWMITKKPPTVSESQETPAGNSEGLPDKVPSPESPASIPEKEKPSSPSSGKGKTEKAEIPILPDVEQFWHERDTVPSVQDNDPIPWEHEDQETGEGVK
# FBW7 activator = human FBW7 E3 ligase activation, primary screen. Q969H0. AlphaScreen FBW7–phospho-cyclin E peptide binding, activator screen. normalized activity (activation), % at 26.1 µM. actives 0.13% (n = 650,000); in the data active = normalized activity above about 1.9%;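 also: purified mutant Fbw7 with reduced substrate affinity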
# MITF inh = human MITF inhibition, primary screen. O75030. AlphaScreen MITF homodimerization, bead proximity signal. inhibition, % at 2.6 µM. actives 0.91% (n = 650,000). AID 1259374; in the data active = inhibition above about 50%;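 also: 0% = vehicle wells with protein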
# TEAD-YAP block = TEAD-YAP interaction inhibition. actives 1.4% (n = 640,000). HEK-TIYL cells, TEAD-Gal4/YAP UAS-luciferase luminescence. inhibition, % at 9.12 µM; in the data active = inhibition above about 32%;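 also: 0% = median of test compound wells and 100% = reference inhibitor wells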
# Numbers without * were called inactive.
SMILES,GPR151 activ,FBW7 activator,MITF inh,TEAD-YAP block
COc1ccc(Br)cc1C(=O)Nc1nccs1,-1,0,-4,3
O=C(COc1ccc(S(=O)(=O)NC2CCCCC2)cc1)NC1CCCCCC1,1,1,4,35*
O=C(CCC1CCCC1)Nc1ccc(Cl)c([N+](=O)[O-])c1,-1,0,-3,-8
Cc1cc(C)nc(/N=C(\N)Nc2cccc(OCc3ccccc3)c2)n1,1,0,7,50*
CCOC(=O)c1c(NC(=O)COc2ccccc2)sc(C(=O)OC)c1C,-2,0,23,-6
Cc1ccc(C(=O)Nc2nnc(C3=COCCO3)o2)cc1,4,0,14,-2
O=[N+]([O-])c1ccccc1OCCCCN1CCCC1,0,0,13,0
c1cnc2ccc(Nc3nc4ncnc(Nc5ccc(N6CCOCC6)cc5)c4[nH]3)cc2c1,-2,3.9*,5,36*
COC(=O)c1ccc2nc(Nc3nc4c(OC)cccc4s3)sc2c1,-2,1,6,73*
N#Cc1c(/N=C/c2ccc(O)c(O)c2)sc2c1CCCC2,0,0,6,43*
O=C(N/N=C\c1ccccc1O)c1cnccn1,-1,-1,59*,-12
COc1cc(Nc2nccc(Nc3ccc4c(c3)OCO4)n2)cc(OC)c1OC,2,0,3,34*
O=[N+]([O-])c1cc(C(F)(F)F)cc([N+](=O)[O-])c1NCCCO,1,0,-21,-4
CCOC(=O)c1cnc2c(Cl)cccc2c1Nc1cccc(C(F)(F)F)c1,0,0,-7,-2
C=C(C)CN(CC)Cc1cc(Cl)ccc1O,2,0,-6,3
COc1ccc(C2C(C#N)=C(N)Oc3ccc4ccccc4c32)cc1OC (configuration not stated),2,0,-1,-8
CCN1/C(=C/c2ccc3cc(C)ccc3[n+]2CC)Sc2ccc(O)cc21,1,-1,31,87*
NC(=O)c1ccccc1NC(=O)Nc1noc2c1COc1ccccc1-2,3,0,3,-15
COC(=O)c1cccc(NC(=O)COc2ccc(C)cc2Br)c1,1,0,-3,91*
O=C(N/N=C/c1ccccc1)c1cccc(O)c1,-2,0,13,34*
COc1ccc(C(=O)N/N=C/c2ccc(O)c(OC)c2)cc1,-1,0,0,-26
COC(=O)N/N=C\c1ccc(OC(=O)c2ccco2)cc1,-4,1,5,-2
CCOC(=O)N1CCN(S(=O)(=O)c2ccc(C(=O)Nc3nc(-c4ccc(OC)cc4)cs3)cc2)CC1,1,0,-2,12
COc1ccc(NC(=O)Nc2cc(C)ccn2)cc1,-3,0,6,41*
CC(C(=O)Nc1ncn[nH]1)c1ccc([N+](=O)[O-])cc1 (configuration not stated),-1,-1,8,12
SMILES,GPR151 activ,FBW7 activator,MITF inh,TEAD-YAP block
Cc1ccc(OCC(=O)Nc2cccc3c(NC(=O)COc4ccc(C)cc4)cccc23)cc1,0,0,-4,4
CC(C)OCc1cc(CN2CCOCC2)c(O)c2ncccc12,-3,-1,94*,6
C=CCN(CC=C)CCOc1ccccc1OC(C)C,2,0,35,-5
CC(=O)Nc1ccc(Nc2nc(Nc3ccc(N4CCOCC4)cc3)nc3c2ncn3-c2ccsc2)cc1,-1,0,19,38*
CC1=NN(c2cccc(F)c2)C(=O)C1,-1,-1,-9,3
CCN(CC)C(=O)C1CCCN(c2nc(NCCN(C(C)C)C(C)C)c3ncn(-c4ccccc4)c3n2)C1 (configuration not stated),-1,0,7,41*
CCN(c1ccccc1)S(=O)(=O)c1ccc(OC)c(N)c1,-1,0,-7,52*
O=C(CCl)N(C1CCCCC1)C1CCS(=O)(=O)C1 (configuration not stated),1,0,0,70*
COCCn1c2ccccc2n2c(=O)n(CC=C(C)C)nc12,0,0,-4,-1
O=C(N/N=C/c1cccc(Br)c1)C(=O)Nc1cccc(C(=O)O)c1,0,0,2,0
CCOc1cc([N+](=O)[O-])ccc1NC(=O)CC1Sc2ccccc2NC1=O (configuration not stated),0,0,4,58*
Cc1ccc2oc(-c3ccc(N)cc3)nc2c1,-7,0,5,69*
COc1cc(CCC(=O)N2CCCCC2c2nc3cc(C)c(C)cc3[nH]2)on1 (configuration not stated),-1,0,-1,41*
NS(=O)(=O)c1ccc(CCNC(=O)CSC2=Nc3ccccc3C3=NC(Cc4ccccc4)C(=O)N23)cc1 (configuration not stated),1,0,-2,24
Cc1ccc(S(=O)(=O)Nc2cc(SCC(=O)O)c(O)c3ccccc23)c(C)c1,-1,0,12,-19
Fc1ccc(OCCCNCc2ccco2)cc1,-1,0,36,1
O=C(CSc1nncc(=O)[nH]1)Nc1cccc(C(F)(F)F)c1,-1,0,6,25
O=c1cc(-c2ccc(O)c(O)c2)oc2cc(O)c(C3OC(CO)C(O)C(O)C3O)c(O)c12 (configuration not stated),-1,0,74*,3
Cc1ccc(CNc2nc3ccccc3s2)s1,1,0,0,66*
CCN(Cc1ccccc1)c1ccc(/C=N/Nc2ncnc(N)c2[N+](=O)[O-])cc1,-4,-1,12,37*
O=C(Nc1cccc(O)c1)c1cc(-c2ccc(O)cc2)on1,-3,0,5,65*
O=S(=O)(Nc1cccc(N2CCC(NCCn3ccnc3)CC2)c1)c1ccc(F)cc1,0,0,-2,6
Cc1ccc(C=Nc2ccccc2C(N)=O)s1,0,0,4,36*
O=C(Nc1nc2ccc3ccccc3c2s1)c1ccc(Br)cc1,0,0,-12,2
c1ccc(CNc2ncnc3ccccc23)cc1,0,0,-11,51*
CC1=C(C(=O)OCc2ccccc2)C(c2ccc(O)c([N+](=O)[O-])c2)C2=C(CC(c3ccccc3)CC2=O)N1 (configuration not stated),0,0,15,44*
CC(=O)NC(=O)c1cc2ccccc2oc1=Nc1ccc(C)cc1,1,0,-10,35*
O=S(=O)(c1ccc(Cl)cc1)N1CCN(C2CCN(Cc3ccccc3)CC2)CC1,-1,0,2,-5
O=C(Cc1cn(-c2ccc(NCCCN3CCCC3=O)nn2)c2ccccc12)NC1CCN(Cc2ccccc2)CC1,-1,0,5,3
c1cc(Nc2nc(Nc3ccc4c(c3)OCO4)c3ncn(-c4ccsc4)c3n2)ncn1,1,10*,-9,-25

# Screening results: PubChem, The Scripps Research Institute Molecular Screening Center
